# Bioassay records: PubChem, National Center for Advancing Translational Sciences (NCATS)
# A selection: hits, their analogues and other compounds. The true share with any hit is near 7.9%.
# LASV entry inh – qHTS for Inhibitors of binding or entry into cells for Lassa Virus; Potency, µM (doses to about 37.9 µM), inactives show at the top dose activity change, negative = inhibition, most hits filed as inhibitors; Lassa virus pseudotype entry inhibition, cell reporter; 300,000 tested, 1.2% active; calls by dose curve; tested in HEK293 cells; further: potency means the concentration at half of the fitted maximal effect; nearly all actives have a fitted effect of over 50% in size
# Marburg entry inh – qHTS for inhibitors of binding or entry into cells for Marburg Virus | Marburg virus pseudotyped entry inhibition, cell reporter | Potency, µM (titrated, usually from 37.8 µM), without a hit: at the highest dose activity change, negative = inhibition, most hits filed as inhibitors | 300,000 tested, 1.8% active | AID 540276, 2011; calls by dose curve; tested in HEK293 cells; further: potency means the concentration at half of the fitted maximal effect
# HCV inh – qHTS Assay for Inhibitors of Hepatitis C Virus (HCV). Potency, µM (titrated, usually from 41.8 µM), for inactives: top-dose activity change, negative = inhibition, most hits filed as inhibitors. 340,000 tested, 3.4% active. AID 651820, 2012. Huh7.5.1 HCVcc-Cre infection, luciferase reporter, 44 h; active means well fitted inhibition curve with a large enough effect; inconclusive means small, poorly fitted or top-dose-only effect, or another doubt; inactive means no such curve, though single readings can be large or run the other way; further: potency means the concentration at half of the fitted maximal effect
#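 Luciferase read-out (15 sec integration) after a 15 min room-temperature substrate step quantifies HCVcc-Cre infection. Cells, 1,000 per well, had compound added 4 h post-plating, then virus at ~0.5 moi, and were cultured 44 h.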
# HCMV antiviral – qHTS Assay for inhibitors of the human cytomegalovirus (HCMV); HFF cells, HCMV-luciferase reporter, 72 h; stronger effect = lower value; activity change, negative = inhibition, % at 57.5 µM; 410,000 tested, 4.5% active; AID 1259415, 2018; in the data active means activity change below about -60%; inconclusive means no clear call, values can overlap the other calls; inactive means above about -39%
#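 Luciferase read-out from HCMV-luciferase-infected HFFs (MOI 1 PFU/cell) 72 h post infection at 37C; compounds added after 16 h cell attachment; activity normalized between buffer-only basal and Salinomycin (10uM) inhibitor controls.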
# FMDV antiviral – High Throughput Screening for Foot and Mouth Disease Virus Antivirals; FMDV antiviral cell-based qHTS; Potency, µM (series often up to 57.9 µM), without a hit: at the highest dose activity change, negative = inhibition, most hits filed as inhibitors; 410,000 tested, 1.2% active; AID 1159524, 2015; calls by dose curve; tested in HEK293T cells; further: read-out not given here; potency means the concentration at half of the fitted maximal effect; nearly all actives have a fitted effect of over 45% in size
# * hit, by the source's call; ? = inconclusive; . = no result given; + = active, no number; [ ] = dose if it differs, or a comment. On the % scale 0 is the no-effect control and ±100 the full control effect.
SMILES,LASV entry inh,Marburg entry inh,HCV inh,HCMV antiviral,FMDV antiviral
CC(=O)O[C@H]1C(=O)[C@]2(C)[C@H]([C@H](OC(=O)c3ccccc3)[C@]3(O)C[C@H](OC(=O)[C@H](O)[C@@H](NC(=O)c4ccccc4)c4ccccc4)C(C)=C1C3(C)C)[C@]1(OC(C)=O)CO[C@@H]1C[C@@H]2O,.,.,6.31µM*,-11.5,-1.1%
CCN1CCN(c2ccc(S(=O)(=O)N3CCOCC3)cc2NC(=O)c2ccc(Cl)s2)CC1,5.8%,-3.5%,?,7.8,-21.8%
CC(C)(C)n1nnnc1C(c1ccccc1)N1CCN(C/C=C/c2ccccc2)CC1 (stereo not given),.,.,.,7.6,-5.7%
Cc1ccc2nc(-c3ccccn3)[nH]c2c1,6.31µM*,?,-29.7%,7.1,-39.5%
CC(C)(C)NC(=O)C(c1ccc(F)cc1)N(Cc1cccs1)C(=O)c1ccc(CN2CCOCC2)o1 (stereo not given),8.0%,2.82µM*,8.3%,-39.8,9.0%
COc1ccccc1-n1c(CNC(=O)c2ccco2)nnc1SCC(=O)Nc1ccc(F)cc1,1.2%,2.0%,?,-11.1,19.7%
CCCn1c2ccc(C)cc2c2nnc(SCCN3CCCCC3)nc21,-23.2%[46.1 µM],?,8.91µM*,28.0,-15.7%
COc1ccc(CCNC(=O)C(=O)NCC2OCCN2S(=O)(=O)c2ccccc2)cc1OC (stereo not given),.,.,-10.9%,-27.1,-20.9%
COc1ccccc1OCc1nc(C#N)c(NCc2ccc(C)cc2)o1,-8.2%[46.1 µM],-22.6%[46.1 µM],.,2.0,-13.3%
CCOc1cc(/C=C2\COc3ccccc3C2=O)ccc1OCC(=O)N(C)C,?,?,?,46.9,28.2µM*
Cc1cccc(-n2c(Cc3cc(=O)[nH]c(=O)[nH]3)nnc2SCC(=O)N2CCc3ccccc32)c1,7.4%,7.4%,.,?,-5.0%
O=C(Nc1ncccn1)c1ccc([N+](=O)[O-])o1,-3.3%,?,?,15.0,-17.0%
CC1CC(C)(O)CC(C(O)CC2CC(=O)NC(=O)C2)C1=O (stereo not given),0.398µM*,0.1µM*,?,-74.8*,?
Nc1c(C(=O)CSc2nc3ccccc3o2)c(=O)[nH]c(=O)n1C1CC1,.,.,?,+,1.5%
Cc1ccc(NC(=S)N/N=C/c2ccc(Cl)c([N+](=O)[O-])c2)cc1,-15.0%,-23.7%,?,-31.7,8.1%
O=C(c1ccc2c(c1)N(Cc1ccccc1)C(=O)c1ccccc1S2(=O)=O)N1CCN(c2ccccn2)CC1,?,3.55µM*,.,-34.9,7.8%
O=c1cc(-c2ccccc2)nc(Cc2c(Cl)cccc2Cl)[nH]1,7.0%[46.1 µM],-2.6%[46.1 µM],1.0%,-19.9,-7.6%
CC(=O)N=c1scc(-c2ccccc2)n1-c1cccc(O)c1,-25.8%[46.1 µM],?,?,-92.4*,-11.2%
O=C1C2ON(c3ccccc3)C(c3ccncc3)C2C(=O)N1c1ccc(Br)cc1 (stereo not given),2.4%,-20.9%,7.1%,-7.4,23.2%
Cc1ccc(C)n1C1C(=O)N(Cc2ccc(C(C)C)cc2)c2c(F)cccc21 (stereo not given),.,.,.,-18.9,.
Cc1nc(Nc2nc3ccccc3o2)nc2c1CCC2,?,7.3µM*,2.1%,-28.5,?
COc1ccc(N2CCc3c(C)nc4c(OC)cccc4c32)cc1,?,?,?,-66.0*,16.4%
COc1ccc(OC(=O)N2C/C(=C/c3ccccc3)C(=O)/C(=C\c3ccccc3)C2)cc1,7.08µM*,?,?,-96.5*,31.6µM*
COc1cc(/C=N/NC(=O)c2ccc(N(C)S(=O)(=O)c3ccccc3)cc2)cc(OC)c1OC,16.1%,-23.4%,?,-18.4,0.0%
O=[N+]([O-])c1cc(CN2CCN(c3cccc(C(F)(F)F)c3)CC2)c2cccnc2c1O,?,?,3.98µM*,-76.3*,-14.8%
SMILES,LASV entry inh,Marburg entry inh,HCV inh,HCMV antiviral,FMDV antiviral
CCCc1nc(SCC(=O)N2CCCC2)c2ccccc2n1,?,-19.2%,-1.7%,-89.2*,?
Cc1nn2c(-c3ccco3)ccnc2c1-c1ccc(Br)cc1,13.9%[46.1 µM],3.1%[46.1 µM],.,25.5,60.4%
COc1ccc(C(=O)Nc2ccc(C(=O)OCc3cc(=O)n4nc(C(C)C)sc4n3)cc2)cc1,?,.,.,16.7,28.3%
C=C(C)C(=O)C=CCCCC=CC(=O)OCC,.,7.0%[14.2 µM],.,.,.
Cc1ccc(Nc2nnc(SCC(=O)NCCN3C(=O)CSC3=O)s2)cc1C,.,.,3.5%,15.7,56.7%
COc1ccc2c(c[n+](C)c3c4cc5c(cc4ccc23)OCO5)c1OC,4.11µM*,7.3µM*,.,.,10µM*
CCC[C@H]1[C@H](N(C)Cc2cccs2)CC[C@@]23CCCN2C(=O)CCC[C@@H]13,.,.,.,-4.9,.
CCc1cc(C(=O)OC)c(NC(=O)c2ccoc2C)s1,.,.,10µM*,-21.4,-23.6%
CN(C)CC(C)(C)CNC(=S)Nc1ccc(S(=O)(=O)N2CCOCC2)cc1,-2.1%,-12.5%,2.5%,-76.0*,-8.2%
NC(N)=NC(N)=Nc1ccc(SC(F)(F)F)cc1,0.9%,?,11.2µM*,-16.8,-2.3%
C=CC(=O)NCCCc1cc(C(C)(C)C)c(O)c(C(C)(C)C)c1,?,-24.9%[46.1 µM],?,-95.9*,0.0%
CCCn1c(SCc2nc(-c3ccccc3C)no2)nnc1-c1ccc(Cl)cc1,1.0%[46.1 µM],-3.5%[46.1 µM],.,-8.7,0.0%
CC(N)C(=O)NC1C2C(=C(O)CC(O)C2O)C(=O)OC1(C)C(Cl)Cl (stereo not given),0.501µM*,0.316µM*,?,-75.8*,?
CCC1(C)Cc2nc3[nH]c(=S)n(-c4ccccc4)c(=O)c3cc2CO1 (stereo not given),-2.1%,-0.7%,-6.1%,-63.0*,-29.2%
COc1cc(=O)n2c(c1C(=O)N(C)Cc1nccs1)CCN(Cc1cc(C)cc(C)c1)CC2,.,.,.,.,-15.6%
Cc1ccn2cc(CCNC(=O)COc3ccccc3)nc2c1,.,.,-4.0%,3.7,-0.1%
CSC1=NCCN1S(=O)(=O)c1ccccc1,.,.,18.2%,17.7,3.5%
CCOc1cccc(CNCCO)c1OCc1ccc(Cl)cc1,-26.4%,?,?,?,?
COc1cc2c(cc1NC(=O)c1cccc([N+](=O)[O-])c1C)oc1ccccc12,-5.7%,-28.2%,2µM*,-8.0,20.0%
COC(=O)c1ccc(CN2C(=O)C(C)N(C(=O)c3c(F)cccc3F)c3ccccc32)cc1 (stereo not given),.,.,?,-6.9,?
CC(C)c1ccc(NC(=O)CCCN2C(=S)NC(C)(C)CC2C)cc1 (stereo not given),0.0%[46.1 µM],-3.3%[46.1 µM],-16.5%,-86.1*,11.5%
Nc1nc(-c2ccc(NC(=O)c3ccco3)cc2)cs1,?,5.01µM*,?,15.2,-60.3%
Cc1cccc(N2CCN(C(=O)C(NS(=O)(=O)c3cccs3)c3ccccc3)CC2)c1C (stereo not given),2.59µM*,-29.1%,-27.3%,8.6,-11.0%
COCCN(Cc1cc2cc(C)c(C)cc2nc1Cl)C(=O)Nc1ccccc1,-8.8%,-21.7%,?,75.8,0.0%
